# Measured values published in PubChem BioAssay AID651997 (Sanford-Burnham Center for Chemical Genomics, 2013).
# About 700 (29%) of roughly 2,400 compounds were called active. A selection follows. Values without a mark were called inactive.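 Rule for the calls: active = inhibition of at least 50%; inactive = the rest.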
# Molecular target: G-protein coupled receptor 183 (Homo sapiens) (UniProt P32249)
# Assay: EBI2 antagonist hit retest, beta-arrestin, confirmation, cell-based, single concentration, luminescence, 7a,25-OHC stimulation (AID 651997)
# Conditions: 7a,25-OHC antagonism, at 5 µM, stronger effect = higher value
# Sequence of G-protein coupled receptor 183 (Homo sapiens) (P32249 whole entry, looked up): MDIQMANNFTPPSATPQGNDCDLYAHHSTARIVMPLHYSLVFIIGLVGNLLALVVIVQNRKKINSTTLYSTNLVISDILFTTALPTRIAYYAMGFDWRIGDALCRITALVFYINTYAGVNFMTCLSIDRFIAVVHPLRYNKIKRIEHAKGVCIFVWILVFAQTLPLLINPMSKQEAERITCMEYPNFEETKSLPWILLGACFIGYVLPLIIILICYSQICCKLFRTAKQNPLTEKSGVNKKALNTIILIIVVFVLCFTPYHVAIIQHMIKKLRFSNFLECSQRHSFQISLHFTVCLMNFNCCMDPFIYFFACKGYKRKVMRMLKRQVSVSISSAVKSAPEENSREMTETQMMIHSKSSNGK
row,SMILES,inhibition
1,CC(C)Cn1c(N2CCN(C(=O)/C=C/c3ccccc3)CC2)nc2ccccc21,41.6%
2,CCCCC(=O)N(C)c1c(CC)nc2c(OCc3ccc(Cl)cc3Cl)cccn12,35.5%
3,Cc1nc(-c2ccccc2)sc1C(=O)/C=C/c1ccccc1,52.2% (active)
4,O=C(C(c1ccccc1)c1ccccc1)N1CCN(CC(O)COc2ccccc2)CC1 (centres undefined),15.3%
5,O=C(CCc1ccccc1)NNC(=O)COc1ccc(Cl)cc1,17.4%
6,O=C(/C=C/c1cccc(C(F)(F)F)c1)N1CCN(c2ccccn2)CC1,28.2%
7,CN(Cc1ccc(F)cc1)C(=O)COc1ccc2ccccc2c1,84% (active)
8,O=C(COc1ccc(Cl)cc1)N1CCN(c2cccc(C(F)(F)F)c2)CC1,68% (active)
9,COc1cc(/C=C(\C#N)C(=O)Nc2ccc3ccccc3c2)c([N+](=O)[O-])cc1OC,48.2%
10,COc1ccc(CNC(=O)CN(c2ccc(OC)c(Cl)c2)S(=O)(=O)c2ccc(C)cc2)cc1,6.43%
11,N#CC(=C1CCCC1)c1nc(-c2ccc(Cl)cc2)cs1,54.8% (active)
12,COc1ccc([C@H]2CC(=O)C=C(/C=C/c3ccc(Cl)cc3)C2)cc1,20.8%
13,c1ccc(C(c2ccccc2)N2CCN(Cc3nnnn3C3CCCCC3)CC2)cc1,34%
14,CCCCN=C1C([N+](=O)[O-])=CC=C2C1=NC1(CCCCC1)N2O,38.6%
15,Cc1ccc(-n2ncc3c(=O)n(-c4ccc(C)c(C)c4)c(-c4ccco4)nc32)cc1,16.7%
16,O=c1[nH]c(CN2CCN(S(=O)(=O)c3ccc4c(c3)OCCO4)CC2)nc2sc3c(c12)CCCC3,27.9%
17,O=C(c1ccc(-n2cnnn2)cc1)N1CCN(C(c2ccccc2)c2ccccc2)CC1,55.9% (active)
18,COc1ccc(NC(=O)N2CCC(Cc3ccccc3)CC2)cc1,55% (active)
19,COc1ccccc1CCNC(=O)C1CCN(C(=O)/C=C/c2ccccc2)CC1,64.2% (active)
20,O=C(c1cc2ccccc2s1)N1CCN(c2ccccn2)CC1,55.7% (active)
21,O=C(Nc1ncc2c(n1)CC(c1ccco1)CC2=O)c1ccc(Cl)cc1 (centres undefined),10.5%
22,Cc1cccc(OCC(O)CN2CCN(S(=O)(=O)c3ccc(C)cc3C)CC2)c1 (centres undefined),35.6%
23,O=C(c1cc2cc(F)ccc2[nH]1)N1CCN(c2ccc(F)cc2)CC1,43.5%
24,Cc1nc2ccc(C(=O)N3CCN(c4ccccc4)CC3)cc2s1,40.5%
